Source: PubChem (National Center for Advancing Translational Sciences (NCATS))
Hits are enriched below; roughly 11% of the tested compounds scored in any of these assays.
JMJD2E inh = qHTS Assay for Inhibitors of Human Jumonji Domain Containing 2E (JMJD2E); AID 2147, 2009; JMJD2E catalytic domain, FDH-coupled NADH fluorescence (FDH is formaldehyde dehydrogenase); Potency, µM (titrated, usually from 57.1 µM), inactives show top-dose activity change, negative = inhibition, usual class: inhibitors; actives 1.6% (n = 230,000);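 further: potency means the concentration at half of the fitted maximal effect; 0% = wells with enzyme and -100% = buffer wells without enzyme; nearly all actives have a fitted effect of over 50% in size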
Target sequence (B2RXH2 1-337 limits assumed): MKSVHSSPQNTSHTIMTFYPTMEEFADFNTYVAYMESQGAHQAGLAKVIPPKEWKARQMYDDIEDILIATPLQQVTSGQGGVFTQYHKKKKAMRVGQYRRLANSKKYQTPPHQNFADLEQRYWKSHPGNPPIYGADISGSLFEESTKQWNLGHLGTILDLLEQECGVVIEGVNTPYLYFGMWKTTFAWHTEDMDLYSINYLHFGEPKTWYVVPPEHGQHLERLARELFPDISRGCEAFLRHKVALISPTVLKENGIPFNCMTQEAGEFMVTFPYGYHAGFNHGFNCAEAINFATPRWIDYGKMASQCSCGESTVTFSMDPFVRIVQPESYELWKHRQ
PNC assembly inh = High Content Assay for Compounds that inhibit the Assembly of the Perinucleolar Compartment; activity change (PNC), negative = inhibition, % at 10 µM; PC3M PTB-GFP, PNC prevalence imaging, 16 h; hits give low values; actives 3.1% (n = 140,000);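 active means readout at or below -70, meaning at least 70% loss of cells showing the perinucleolar compartment, a nuclear body marking cancer cells; inconclusive means readout between -30 and a set limit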;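 further: plate controls were DMSO wells for no effect and camptothecin positive control wells for full effect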
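Compounds are pinned in duplicate onto adhered PC3M cells stably expressing GFP-tagged PTB and incubated 16 h at 37 C. Cells are then fixed, nuclei stained with Hoechst, and PNC-positive cells counted.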
ALDH1A1 block = qHTS Assay for Inhibitors of Aldehyde Dehydrogenase 1 (ALDH1A1). Aldehyde dehydrogenase 1A1 (Homo sapiens), P00352. Purified ALDH1A1, NADH fluorescence, propionaldehyde substrate. Potency, µM (titrated, usually from 75.3 µM), inactives show at the highest dose activity, negative = inhibition, most hits filed as inhibitors. actives 7.3% (n = 220,000);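 further: potency means the concentration at half of the fitted maximal effect; plate controls were no enzyme wells and a reference inhibitor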
HPGD block = qHTS Assay for Inhibitors of HPGD (15-Hydroxyprostaglandin Dehydrogenase); AID 894, 2007; Potency, µM, without a hit: at the top dose activity change, negative = inhibition, most hits filed as inhibitors; 15-hydroxyprostaglandin dehydrogenase [NAD(+)] (Homo sapiens), P15428; purified HPGD, NADH fluorescence kinetic, PGE2 substrate; actives 4.3% (n = 150,000); further: potency means the concentration at half of the fitted maximal effect
Target sequence (P15428 whole entry, looked up): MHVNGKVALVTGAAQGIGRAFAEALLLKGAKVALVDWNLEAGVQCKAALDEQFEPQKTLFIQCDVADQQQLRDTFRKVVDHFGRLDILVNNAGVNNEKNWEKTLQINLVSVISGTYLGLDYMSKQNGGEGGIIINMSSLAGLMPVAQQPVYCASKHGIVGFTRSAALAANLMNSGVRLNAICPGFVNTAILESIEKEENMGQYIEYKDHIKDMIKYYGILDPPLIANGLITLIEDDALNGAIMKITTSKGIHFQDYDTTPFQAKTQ
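NADH formation kinetics: reaction with 30 uM PGE2 and 1 mM NAD+ (final), 20 nM enzyme, Tris-HCl pH 8 with Tween 20, after 15 min compound preincubation at room temperature. Fluorescence change, last versus first of five reads.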
An asterisk follows results filed as active; ? = inconclusive; . = not tested or not shown; [ ] = another dose, or the depositor's remark. Unless noted, the call rests on the fitted dose curve; in most records, active means well fitted inhibition curve with a large enough effect (not every such curve was filed as active); inconclusive means small, poorly fitted or top-dose-only effect, or another doubt; inactive means no such curve, though single readings can be large or run the other way. Unless noted, on the % scale 0 is the no-effect control and ±100 the full control effect.

SMILES	JMJD2E inh	PNC assembly inh	ALDH1A1 block	HPGD block
CC(C)=CCN1CCN(Cc2cccn2-c2ccccn2)CC1CCO (configuration not stated)	1%	.	2%	.
Cc1ccc(N2CC(C(=O)NCc3ccc4c(c3)OCO4)CC2=O)cc1C (configuration not stated)	3%	6	14µM*	-14%
O=C1C[C@H](c2ccccc2)Oc2cc(O)cc(O)c21	2%	.	0%	-11%
COC(=O)CSc1ncnc2c1cnn2Cc1ccccc1	2%	-1	-5%	-19%
Cc1ccc(NC(=O)COC(=O)CN2C(=O)c3ccccc3C2=O)cc1S(=O)(=O)N(C)C	6%	.	?	.
Cc1csc(SCC(=O)NC23CC4CC(CC(C4)C2)C3)n1	1%	33	3%	28µM*
Fc1cccc(-c2csc(-c3ccno3)n2)c1	?	.	22µM*	.
CCOc1ccccc1-n1c(=S)sc2c(=O)n(-c3ccc(C)cc3)c(=S)[nH]c21	-2%	.	7.9µM*	.
CC(=O)Oc1ccc(N2C(=O)C3C(C2=O)C2C=CC3C23CC3)cc1[N+](=O)[O-] (configuration not stated)	-7%	.	7.9µM*	.
c1c[nH]c(CN2CCN(Cc3ncc[nH]3)CC2)n1	.	.	1%[13.5 µM]	-7%
O=[N+]([O-])c1ccc(-c2cn3c(n2)CCC3)cc1	-5%	.	.	.
Cc1cccc(Cn2nnc3c2C(=O)c2ccccc2C3=O)c1	-1%	26	-5%	14µM*
O=S(=O)(N/N=C1/CC(c2ccccc2)Oc2ccccc21)c1ccc(Br)cc1 (configuration not stated)	7%	?	22µM*	-18%
O=C(CC(c1ccccc1)c1ccccc1O)NCc1ccccc1Cl (configuration not stated)	-1%	?	-4%	16µM*
NNC(=O)c1oc2ccccc2c1-n1cccc1	?	.	2.2µM*	.
[O-][n+]1c2c(nc3c1-c1ccccc1C3O)CCCC2 (configuration not stated)	-9%	.	?	.
COc1cc(C(=S)N2CCCC2)cc(OC)c1O	1%	?	-99%	20µM*
COCOc1cc(OC)ccc1C(=O)/C=C/c1cccc(C(F)(F)F)c1	9%	.	-4%	-4%
Cc1cc(C(=O)NN)c(Cl)cc1Cl	4%	.	.	.
Cc1onc(-c2ccccc2)c1C(=O)OCC(=O)Nc1cc(S(=O)(=O)N2CCOCC2)ccc1Cl	-2%	.	-3%	.
Cc1cc(C)n(C(=O)/C(C#N)=C/N(C)C)n1	3%	.	-1%	.
CCOc1ccc(N=Nc2c(C)noc2C)cc1	3%	.	4%	.
O=C(COc1ccc([N+](=O)[O-])cc1)N/N=C/c1cc([N+](=O)[O-])ccc1N1CCOCC1	1%	-28	3.5µM*	-15%
CC(=Nc1cc(C(=O)c2ccccc2)ccc1N)C1=C(O)CC(C)(C)CC1=O	-4%	.	7.9µM*	.
O=C(NC(CCl)c1ccccc1)c1ccc(Cl)cc1 (configuration not stated)	?	.	-2%	.
SMILES	JMJD2E inh	PNC assembly inh	ALDH1A1 block	HPGD block
Cc1ccc(C(=O)Nc2ccccc2C(=O)N2CCCCCC2)cc1	11%	.	11%	.
O=C(O)c1ccccc1C(=O)Nc1ccccn1	?	-14	1%	-2%
CCOC(=O)c1c(C)[nH]c(=S)c(C#N)c1-c1ccc(OC)cc1	?	23	?	?
COCCNC(=O)CCCCCN1C(=O)CCC1=O	-3%	-16	12%	16µM*
Cn1nc(C(F)(F)F)c(-c2ccc(Br)cc2)c1NC(=O)Nc1ccc(F)cc1F	11%	.	.	.
CC(/C=C1\SC(=S)N(CCCC(=O)Nc2ccc(C(=O)O)c(O)c2)C1=O)=C\c1ccccc1	7%	-14	6.3µM*	?
CC(C)(C)c1nnc(N/N=C/c2ccccc2O)n(N)c1=O	28µM*	?	6%	-12%
C=CCNC(=S)NNc1nc2c(c(=O)[nH]1)C1(CCCCC1)Cc1ccccc1-2	?	-13	13µM*	?
CC(C)CNC(=O)COC(=O)c1c2c(nc3ccccc13)/C(=C/c1cccs1)CC2	?	?	-4%	.
O=C(CCN1CCc2ccccc2C(c2ccccc2)C1)c1ccc2c(c1)OCCO2 (configuration not stated)	0%	63	0.14µM*	-17%
CCCCOc1ccc(C(=O)Nc2ccncc2)cc1	-7%	-118*	-6%	-1%
c1ccc(-n2nnnc2SCCCSc2nc3ccccc3s2)cc1	-5%	-14	1.3µM*	11µM*
CC(C)OC(=O)c1ccc(NC(=O)c2ccccc2)cc1	-3%	37	?	-14%
O=C(Nc1ccc(Cl)cc1F)c1cc(S(=O)(=O)N2CCCCC2)ccc1F	?	23	6%	-7%
CCC(=O)N1CC23C=CC(CC2CC12CCCCC2)O3 (configuration not stated)	2%	-124*	16µM*	-4%
Cc1cc(=O)[nH]c(N/N=C/c2sccc2C)n1	6%	-9	3%	40µM*
Clc1ccccc1-c1ccc2ncnc(NCCN3CCOCC3)c2c1	.	.	-6%	.
COc1ccc(Nc2nc(-c3cc4cccc(OC)c4oc3=O)cs2)cc1	?	14	22µM*	-12%
COc1ccc(-c2n[nH]c(=S)n2N)c(OC)c1	?	.	25µM*	.
COC(=O)c1c(N)n(-c2ccc(NC(C)=O)cc2)c2nc3ccccc3nc12	?	-29	?	?
Cc1cc(C(=S)N2CCOCC2)c(C)n1-c1ccc(Cl)cc1	-7%	7	22µM*	28µM*
Cc1ccccc1C1NC(=O)Cc2ccccc21 (configuration not stated)	-6%	12	3%	-3%
Clc1ccccc1Cn1nnc(-c2ccccc2)n1	1%	.	-3%	.
C1CNCCNCCCNCCNC1	3%	-115*	5%	-7%
